Our source for the z-score and composite z-score values is PubChem BioAssay.

Experiment [1] is described as follows: resazurin metabolic signal in HepG2 cells – cell-based, resazurin fluorescence, 24 h, PK04 Diversity Set, profiling panel (AID 1172). The conditions noted are these: HepG2 viability, higher = more signal. (In general: Alamar Blue is a resazurin reagent that responds to reducing activity.)
Experiment [2] in a line: budding yeast growth changes without added modifier – OD600, strain BY4716, 24 h, basal condition, primary screen (AID 1173). The conditions noted are these: S. cerevisiae BY4716 growth, OD600, 24 h; higher = more signal, called active from +8 up or from −8 down.
Experiment [3] can be described thus: viability profiling in MM1S myeloma cells – cell-based, resazurin fluorescence, basal, 24 h, PK04 Diversity Set, profiling panel (AID 1174).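 Note: MM1S multiple myeloma cell line.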 The conditions noted are these: higher = more signal, called active from +8 up or from −8 down.
For experiment [4], the target named is Dihydroorotate dehydrogenase (quinone), mitochondrial (Plasmodium falciparum (isolate 3D7)) (UniProt Q08210). Briefly: inhibition of P. falciparum DHODH – biochemical, C-terminal His tag, absorbance 600 nm, primary screen (AID 1175).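 Note: recombinant parasite enzyme with a five histidine tag at its C terminus.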 Conditions: PfDHODH enzyme, DCIP absorbance 600 nm; higher = more signal, called active from +8 up or from −8 down.
The nature of experiment [5]: inhibition of PAO1 biofilm formation – strain PAO1, LB-PBS medium, absorbance 600 nm, primary screen (AID 1176). Conditions: P. aeruginosa PAO1 growth/biofilm, A600, 12 h; higher = more signal.
Experiment [6] is described as follows: growth modulation of vineyard yeast isolate – strain RM11-1a, OD600, basal, 24 h, primary screen (AID 1177).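 Note: cultures grown under basal conditions with no added stressor.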 The conditions noted are these: S. cerevisiae RM11-1a growth, OD600, 24 h; higher = more signal, called active from +8 up or from −8 down.
Experiment [7] is described as follows: growth of efflux-deficient E. coli DRC39 – strain DRC39, OD650, 24 h, E. coli filamentation inducers, primary screen (AID 1178).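 Note: growth measured as culture turbidity by optical density at 650 nm.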 Conditions: E. coli DRC39 acrAB, higher = more signal, called active from +8 up or from −8 down.
A short description of experiment [8]: growth of efflux-deficient E. coli DRC39 – strain DRC39, OD650, 48 h, E. coli filamentation inducers, primary screen (AID 1179).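 Note: screen aims at cell division blockers that make cells filament.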 Conditions: E. coli DRC39 delta-acrAB growth, higher = more signal, called active from +8 up or from −8 down.
The nature of experiment [9]: viability profiling in RPMI8226 myeloma cells – cell-based, resazurin fluorescence, basal, 24 h, PK04 Diversity Set, profiling panel (AID 1180).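 Note: RPMI8826 multiple myeloma cell line at 5000 cells per well.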 The conditions noted are these: higher = more signal.
Experiment [10] addresses E3 ubiquitin-protein ligase XIAP (Homo sapiens) (UniProt P98170). As to the kind of experiment: small molecules binding XIAP protein – biophysical, small-molecule microarray, fluorescence 635 nm, primary screen (AID 1181).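 Note: score merges 667 nm emission and signal to noise over triplicate slides.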 Conditions: higher = more signal.
Experiment [11] concerns XIP peptide (Xip251-270) binding. Briefly: XIP fragment 251-270 binding compounds – biochemical, small-molecule microarray, fluorescence 635/667 nm, 0.1 µg/mL protein, primary screen (AID 1182). The conditions noted are these: fluorescent protein binding, 635 nm, higher = more signal, called active from +8 up or from −8 down.
The subject of a further experiment is XIP peptide (Xip251-270). Briefly: compounds binding XIP fragment 251-270 – biochemical, small-molecule microarray, fluorescence 635/667 nm, 0.5 µg/mL protein, primary screen (AID 1183). Conditions: fluorescence 635 nm, higher = more signal.
Experiment [12] can be described thus: blood-stage malaria parasite viability loss – strain 3D7, DAPI fluorescence, 100 nL, primary screen (AID 1184).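 Note: parasites grown inside human red blood cells in medium with human serum.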 Conditions: P. falciparum 3D7 growth, 3 d, higher = more signal.
The target in experiment [13] is Homeobox protein Hox-A13 (Mus musculus) (UniProt Q62424). As to the kind of experiment: disruptors of Hoxa13 oligonucleotide interaction – biochemical, fluorescence polarization, labeled oligonucleotide, primary screen (AID 1185). Conditions: Hoxa13:DNA binding, 15 min, higher = more signal, called active from +8 up or from −8 down. On the technique in general: Polarisation of emitted light reports the rotation of a fluorescent probe.

A short description of experiment [14]: blockers of DNA damage checkpoint Chk1 activation – imaging, HeLa, hydroxyurea, phospho-Chk1 antibody, percent positive cells, primary screen (AID 1186). Conditions: hydroxyurea-induced phospho-Chk1 immunofluorescence imaging, higher = more signal.
A short description of experiment [15]: blockers of DNA damage checkpoint Chk1 activation – imaging, HeLa, hydroxyurea, phospho-Chk1 nuclear intensity, primary screen (AID 1187). Conditions: hydroxyurea-induced phospho-Chk1 immunofluorescence imaging, higher = more signal.

SMILES strings stand for the structures. The source made the active and inactive calls. Unless noted, the rule behind the calls is not given here.

Homeobox protein Hox-A13 (Mus musculus), sequence (Q62424 whole entry, looked up): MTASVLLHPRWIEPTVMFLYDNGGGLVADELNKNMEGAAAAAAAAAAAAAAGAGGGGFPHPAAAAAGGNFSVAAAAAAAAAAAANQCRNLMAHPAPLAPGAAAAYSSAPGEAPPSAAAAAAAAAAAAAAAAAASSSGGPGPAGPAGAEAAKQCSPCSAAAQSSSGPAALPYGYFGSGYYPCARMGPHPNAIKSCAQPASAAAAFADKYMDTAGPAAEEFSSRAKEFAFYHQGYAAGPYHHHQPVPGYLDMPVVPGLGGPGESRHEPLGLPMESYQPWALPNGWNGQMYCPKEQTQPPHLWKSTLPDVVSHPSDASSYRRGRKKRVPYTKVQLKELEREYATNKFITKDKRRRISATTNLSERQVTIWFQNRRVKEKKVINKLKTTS
E3 ubiquitin-protein ligase XIAP (Homo sapiens), sequence (P98170 whole entry, looked up, the tested form may be a part): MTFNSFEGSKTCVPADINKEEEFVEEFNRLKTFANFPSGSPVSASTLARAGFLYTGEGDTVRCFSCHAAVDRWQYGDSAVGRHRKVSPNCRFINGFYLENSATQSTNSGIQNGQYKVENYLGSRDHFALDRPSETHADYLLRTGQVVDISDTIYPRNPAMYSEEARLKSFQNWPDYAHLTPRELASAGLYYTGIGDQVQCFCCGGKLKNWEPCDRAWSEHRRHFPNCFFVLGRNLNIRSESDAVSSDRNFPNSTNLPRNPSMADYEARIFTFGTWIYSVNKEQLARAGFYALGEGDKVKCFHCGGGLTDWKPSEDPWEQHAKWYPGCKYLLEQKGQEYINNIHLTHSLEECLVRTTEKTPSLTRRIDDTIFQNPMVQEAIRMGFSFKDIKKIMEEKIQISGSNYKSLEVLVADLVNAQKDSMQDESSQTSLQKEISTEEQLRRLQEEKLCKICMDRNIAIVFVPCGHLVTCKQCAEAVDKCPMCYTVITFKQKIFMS
Dihydroorotate dehydrogenase (quinone), mitochondrial (Plasmodium falciparum (isolate 3D7)), sequence (Q08210 whole entry, looked up): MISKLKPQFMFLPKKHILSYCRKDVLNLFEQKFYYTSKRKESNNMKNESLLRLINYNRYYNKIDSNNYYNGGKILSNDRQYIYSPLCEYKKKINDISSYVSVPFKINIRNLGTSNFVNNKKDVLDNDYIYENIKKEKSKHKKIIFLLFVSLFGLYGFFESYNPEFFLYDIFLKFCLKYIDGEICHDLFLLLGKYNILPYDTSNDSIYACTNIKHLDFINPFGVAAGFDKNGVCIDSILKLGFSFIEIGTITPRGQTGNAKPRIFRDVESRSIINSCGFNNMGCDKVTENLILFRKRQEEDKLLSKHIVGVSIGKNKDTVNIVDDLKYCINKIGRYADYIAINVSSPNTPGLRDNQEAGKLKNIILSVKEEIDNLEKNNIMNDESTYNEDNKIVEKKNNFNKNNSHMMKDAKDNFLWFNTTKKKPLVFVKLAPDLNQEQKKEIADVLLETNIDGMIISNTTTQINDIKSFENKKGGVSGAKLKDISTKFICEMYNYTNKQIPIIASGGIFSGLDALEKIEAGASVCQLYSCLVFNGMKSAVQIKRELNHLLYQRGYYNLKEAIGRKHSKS

Consider `CC(C)Cc1ccc(CN2CC[C@@H](N)C2)cc1`, for which the z-score in [1] was 1.51; in [2], -12.8 (active); in experiment [3], -1.49 (inactive); in experiment [5] it was -0.271 (inactive); in experiment [6], -0.0782 (inactive); in experiment [7], 1.47 (inactive). The z-score in [8] is 0.611 (inactive); in experiment [9], -0.681; in experiment [12] it was -0.423; in experiment [13], -0.811 (inactive); in experiment [14], -0.939 (inactive); in experiment [15] it was -0.735 (inactive). Besides, the composite z-score is 4.28 (inactive) in experiment [4], -0.269 in experiment [10], 0.773 (inactive) in experiment [11] and -0.0255 in the experiment with XIP peptide (Xip251-270).

For `[N-]=[N+]=Nc1ccccc1[C@H]1OC(c2ccc(OCCCO)cc2)=N[C@@]1(CCS(=O)(=O)c1ccccc1)C(=O)NCc1ccccc1`, the z-score was 0.614 in experiment [1]; -0.008 (inactive) in experiment [2]; -0.548 (inactive) in experiment [3]; 0.441 (inactive) in [5]; -0.22 (inactive) in experiment [6]; -0.0211 (inactive) in experiment [7]. Besides, the z-score was -0.77 (inactive) in [8]; -0.129 in experiment [9]; -2.48 in [12]; -1.99 (inactive) in [13]; 0.517 (inactive) in experiment [14]; 0.227 (inactive) in experiment [15]. Further, the composite z-score in [4] is 0.44 (inactive); in experiment [10] it was 0.0623; in experiment [11], 0.273 (inactive); in the experiment with XIP peptide (Xip251-270), 0.774.

With `COC(=O)[C@@]1(Cc2ccc(OC)cc2)[C@H]2c3cc(C(=O)N4CCCC4)n(CCc4ccc(O)c(O)c4)c3C[C@H]2CN1C(=O)c1ccccc1`, the z-score is -1.37 in experiment [1]; 1.04 (inactive) in experiment [2]; -1.79 (inactive) in [3]; 2.16 (inactive) in experiment [5]; 0.397 (inactive) in [6]; -0.215 (inactive) in experiment [7]. The z-score is -0.163 (inactive) in [8]; -1.33 in experiment [9]; -1.62 in experiment [12]; -6.01 (inactive) in experiment [13]; 0.264 (inactive) in experiment [14]; 0.379 (inactive) in [15]. Also, the composite z-score in experiment [4] is -0.487 (inactive); in [10], 0.0517; in [11], 1.75 (inactive); with XIP peptide (Xip251-270), 0.83.

`COc1ccc([C@H]2C[C@H]3C(I)=C[C@@H]2C(=O)[C@]32CO2)cc1`: the z-score in experiment [1] was 0.91; in experiment [2], -9.78 (active); in experiment [3], -0.306 (inactive); in [5], 0.167 (inactive); in experiment [6], -1.14 (inactive); in experiment [7], 1.73 (inactive). In addition, the z-score in experiment [8] was 0.344 (inactive); in experiment [9], 0.867; in experiment [12], 0.456; in experiment [13], -1.41 (inactive); in experiment [14] it was 0.125 (inactive); in experiment [15], -0.217 (inactive). Further, the composite z-score in experiment [4] was -0.174 (inactive); in experiment [10], 0.288; in experiment [11], -0.344 (inactive); in the experiment on XIP peptide (Xip251-270), 0.68.

Consider `CO[C@H]1O[C@H](CO)[C@@H](OC(=O)Nc2ccc(Oc3ccccc3)cc2)[C@H](OC(=O)Nc2ccc3c(c2)OCO3)[C@@H]1OC(=O)Nc1ccc2c(c1)OCO2`, for which the z-score was -1.01 in experiment [1]; 0.77 (inactive) in experiment [2]; -0.949 (inactive) in experiment [3]; 1.39 (inactive) in experiment [5]; 2.65 (inactive) in experiment [6]; 0.759 (inactive) in experiment [7]. In addition, the z-score in experiment [8] is -0.0218 (inactive); in experiment [9], -0.793; in experiment [12], -2.05; in experiment [13], -6.43 (inactive); in experiment [14] it was 0.126 (inactive); in experiment [15] it was 0.561 (inactive). Moreover, the composite z-score in experiment [4] is 0.0357 (inactive); in experiment [10], 0.222; in experiment [11], 0.23 (inactive); in the experiment on XIP peptide (Xip251-270), 0.863.

`O=C1OCCC=C[C@H]2OC34C=CCN(Cn5nnc6ccccc65)C(=O)[C@H]3N(CCO)C(=O)[C@@H]4C12` (stereo not given in full): the z-score in [1] is 1.02; in experiment [2], 0.202 (inactive); in experiment [3], 0.542 (inactive); in experiment [5], 0.152 (inactive); in [6] it was -0.18 (inactive); in [7], -0.0287 (inactive). Further, the z-score in experiment [8] was -0.249 (inactive); in experiment [9] it was 0.0841; in experiment [12], -0.288; in [13], -2.78 (inactive); in experiment [14], -0.943 (inactive); in [15] it was -1.01 (inactive). For the same compound, the composite z-score in [4] was -1.15 (inactive); in experiment [10], -0.146; in [11], -0.681 (inactive); in the experiment with XIP peptide (Xip251-270) it was -0.552.

With `NC(=O)[C@@H]1[C@H]2C(=O)O[C@H](c3ccccc3)[C@H](c3ccccc3)N2[C@H](c2ccc(OCCO)cc2)[C@@]12C(=O)Nc1ccc(C#CC3=CCCCC3)cc12`, the z-score in [1] was -1.67; in [2] it was 0.193 (inactive); in [3], -7.44 (inactive); in experiment [5], 1.82 (inactive); in [6], 0.657 (inactive); in [7], -0.0159 (inactive). The z-score in [8] was -0.668 (inactive); in experiment [9] it was -6.82; in experiment [12], -0.962; in experiment [13] it was 1.05 (inactive); in experiment [14] it was -0.0315 (inactive); in experiment [15], 0.0692 (inactive). The composite z-score is 0.207 (inactive) in experiment [4], 0.543 in experiment [10], 0.124 (inactive) in experiment [11] and 0.581 with XIP peptide (Xip251-270).

Turning to `C=C(CCCC)/C(=C/C[C@H](OC(C)=O)c1ccc(OCCO)cc1)c1cnc2ccccc2c1`, the z-score in [1] is 0.846; in experiment [2], -0.0576 (inactive); in experiment [3], -1.42 (inactive); in experiment [5], 0.403 (inactive); in [6] it was -0.476 (inactive); in experiment [7], 0.187 (inactive). Besides, the z-score was 0.225 (inactive) in [8]; 0.228 in [9]; -2.93 in experiment [12]; -4.14 (inactive) in experiment [13]; 0.212 (inactive) in [14]; -0.34 (inactive) in experiment [15]. Besides, the composite z-score in experiment [4] was -3.75 (inactive); in [10], -0.312; in experiment [11], 0.578 (inactive); with XIP peptide (Xip251-270), 0.741.

Turning to `O=C1O[C@H](c2ccccc2)[C@H](c2ccccc2)N2[C@H]1[C@@H](C(=O)N1CCN(c3ncccn3)CC1)[C@]1(C(=O)Nc3ccc(C#CC4=CCCCC4)cc31)[C@H]2c1ccccc1OCCO`, the z-score in [1] is -0.476; in [2], 1.4 (inactive); in experiment [3], -1.49 (inactive); in experiment [5] it was 1.78 (inactive); in [6] it was 1.29 (inactive); in [7] it was -0.873 (inactive). Further, the z-score is -1.05 (inactive) in experiment [8]; -1.77 in [9]; -2.09 in experiment [12]; 1.87 (inactive) in [13]; 0.28 (inactive) in [14]; 0.188 (inactive) in [15]. Also, the composite z-score in experiment [4] is -0.0965 (inactive); in experiment [10], 0.0547; in experiment [11] it was 0.263 (inactive); with XIP peptide (Xip251-270), 0.938.

As for `C=CCN(Cc1ccccc1)C(=O)C(c1cccs1)N(C(=O)/C=C\C(=O)O)c1ccc(CCOCCO)cc1` (stereo not given), the z-score in experiment [1] was -0.552; in experiment [2], 0.25 (inactive); in [3] it was 0.222 (inactive); in experiment [5], 0.742 (inactive); in experiment [6], -1.18 (inactive); in experiment [7] it was 0.368 (inactive). Also, the z-score in [8] is 0.651 (inactive); in [9], 0.424; in [12], 0.155; in experiment [13] it was 0.12 (inactive); in [14] it was -1.25 (inactive); in experiment [15], -0.565 (inactive). The composite z-score in experiment [4] is -1.54 (inactive); in experiment [10], -0.249; in experiment [11] it was -0.524 (inactive); with XIP peptide (Xip251-270), 0.625.
